High-throughput results from PubChem BioAssay.
A selection: hits, their analogues and other compounds. The true share with any hit is near 4.8%.
hgDAF12 agonist = hgDAF-12 agonism, primary luciferase screen; HEK293 GAL4-hgDAF12 UAS-luciferase reporter, agonist luminescence; normalized to butyrate control; activation, % at 6.8 µM; 1.8% of 370,000 active;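 active = activation above a cutoff set at the mean of all screened compounds plus 3 SD, cut at about 10% in these data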;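 note: 0% = DMSO wells and 100% = sodium butyrate wells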
SMARCA2 act = activators of SMARCA2 function; MG213 cells, MMTV-luciferase reporter, dexamethasone, overnight; activation, % at 9.1 µM; 1% of 370,000 active; AID 652017; in the data active = activation above about 7.8%;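 note: 0% = vehicle wells and 100% = reference activator wells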
DAX1 inh-1 = inhibitors of human orphan nuclear receptor DAX1 (NR0B1). AID 504766. HEK293 Gal4-DAX1 luciferase reporter, luminescence. inhibition, % at 6.75 µM. 0.99% of 340,000 active. P51843;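 active = inhibition above the mean over all tested compounds plus 3 SD, cut at about 4.2% in these data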;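 note: 0% = DAX1-transfected cells with DMSO and 100% = empty-vector control cells with DMSO; inhibition shows as a rise in luminescence from relieved DAX1 repression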
DAX1 inh-2 = DAX1 (NR0B1) inhibition, primary screen; HEK293T StAR-luciferase reporter, SF-1/DAX-1 repression relief; inhibition, % at 6.8 µM; 1.1% of 370,000 active; AID 652010;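 active = inhibition above the mean over all tested compounds plus 3 SD, cut at about 3.6% in these data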;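 note: 0% = DAX-1 cells with DMSO and 100% = cells lacking DAX-1 with DMSO; higher inhibition means more luminescence from relief of DAX-1 repression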
ssDAF12 agonist = S. stercoralis DAF-12 activation, primary screen; HEK293 ssDAF-12/GRIP1 lit1-tk-luc reporter, luminescence; % of 3 µM dafachronic acid response; activation, % at 6.8 µM; 1% of 370,000 active; AID 652126;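 active = activation above the mean over all tested compounds plus 3 SD, cut at about 0.9% in these data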;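 note: 0% = DMSO-only wells and 100% = 3 µM delta7-dafachronic acid wells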
hcDAF-12 act = H. contortus DAF-12 activation, primary screen; 1.4% of 370,000 active; HEK293 hcDAF-12 lit1-tk-luc reporter, luminescence; 0% DMSO, 100% Δ7-dafachronic acid; activation, % at 6.8 µM;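 active = activation above the mean of all tested compounds plus 3 SD, cut at about 5.5% in these data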;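 note: 100% = response to 3 µM Δ7-dafachronic acid high control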
hgDAF12 conf = confirmation of H. glycines DAF-12 agonists; shares compounds with hgDAF12 agonist; HEK293 GAL4-hgDAF12 luciferase reporter, agonist mode; percent of butyrate response; activation, % at 6.8 µM; 80% of 3,300 active; AID 743050;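 active = mean activation over triplicate wells above the hit cutoff derived from the earlier primary screen, cut at about 11% in these data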;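 note: 0% = DMSO low control and 100% = 2 mM sodium butyrate high control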
LXR ag 2 = counter-screen for DAF-12 agonists: agonists of human LXR-beta | shares compounds with hgDAF12 agonist | HEK293 Gal4-LXR luciferase reporter, 24 h | activation, % at 6.8 µM | 3,300 tested, under 10 active | AID 743051;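 active = mean activation of the triplicate above a set limit carried over from the primary screen, none filed active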
Target sequence (P55055 whole entry, looked up, the tested form may be a part): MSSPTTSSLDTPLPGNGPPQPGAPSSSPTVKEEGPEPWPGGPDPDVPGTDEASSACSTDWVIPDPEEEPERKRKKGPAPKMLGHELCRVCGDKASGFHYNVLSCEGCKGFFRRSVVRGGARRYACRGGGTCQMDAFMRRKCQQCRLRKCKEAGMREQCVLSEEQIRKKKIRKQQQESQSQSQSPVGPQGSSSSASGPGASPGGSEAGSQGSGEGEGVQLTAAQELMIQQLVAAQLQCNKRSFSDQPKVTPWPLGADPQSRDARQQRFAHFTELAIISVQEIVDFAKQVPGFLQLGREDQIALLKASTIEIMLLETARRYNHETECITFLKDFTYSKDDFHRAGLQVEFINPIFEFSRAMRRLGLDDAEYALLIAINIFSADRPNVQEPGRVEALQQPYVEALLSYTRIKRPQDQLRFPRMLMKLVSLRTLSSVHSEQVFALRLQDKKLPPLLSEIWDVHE
Starred values were filed as active, the others as inactive; · = not tested or not shown.

SMILES	hgDAF12 agonist	SMARCA2 act	DAX1 inh-1	DAX1 inh-2	ssDAF12 agonist	hcDAF-12 act	hgDAF12 conf	LXR ag 2
Cn1cc(CNC(=O)c2cc(-c3ccccc3)nc3ccc(Br)cc23)cn1	0	-2	1	0	-1	2	·	·
CCc1ccc(/C=N\NC(=O)c2ccc(Br)o2)s1	15*	7	2	3	0	3	13*	0
O=C(N/C=C/c1ccccc1)c1ccccc1	15*	6	2	3	1	4	16*	1
NNC(=O)c1cccc(COc2ccc(Br)cc2)c1	19*	1	-4	3.7*	-1	4	22*	1
COc1ccc2c(c1)CC/C2=N\OC(=O)c1cccc(C)c1	14*	5	2	2	0	2	17*	1
CC(=O)c1sc(NC(=O)c2ccco2)nc1-c1ccccc1	·	·	1	·	·	·	·	·
Oc1[nH]c2ccccc2c1N=Nc1nncc2ccccc12	16*	3	3	3	0	3	12*	1
CCN(C(=O)CSc1nnc(-c2cccc(F)c2)n1N)c1c(N)n(Cc2ccccc2)c(=O)[nH]c1=O	19*	-1	2	0	-1	-1	-1	0
Cc1ccc(CNC(=O)Cc2csc(Nc3nc(=S)[nH]c4ccccc34)n2)cc1	2	-2	·	1	0	5	·	·
CCOC(=O)C1CCN(C(=O)CCc2ccc(S(=O)(=O)NCC(C)C)cc2)CC1	0	1	-2	0	-2	-1	·	·
COc1ccccc1NC(=O)CCCN1C(=O)C2CC=CCC2C1=O (stereo not given)	-1	-1	1	1	0	1	·	·
Cc1cccc2c1-c1sc(C(=O)Nc3nccs3)cc1CO2	19*	-2	0	3	0	1	14*	1
COc1ccccc1N1CCN(C(=O)C(C)CS(=O)(=O)c2ccc3c(c2)NC(=O)CS3)CC1 (stereo not given)	-3	-5	0	-1	0	0	·	·
CN(C)Cc1c(-c2ccc(Cl)cc2)nc2ccccn12	18*	5	5.4*	2	-1	3	10	1
O=C1C2C3C=CC(C4CC34)C2C(=O)N1/N=C/c1ccc(-c2ccc(F)cc2[N+](=O)[O-])o1 (stereo not given)	1	-2	0	0	-1	0	·	·
Cc1ccc2nc(-c3ccc(NC(=S)NCCC(C)C)cc3)sc2c1	14*	3	2	3	0	4	15*	1
COc1ncccc1-c1nnn(-c2ccc(C)cc2)n1	17*	5	1	2	0	3	17*	1
O=C(CSc1ccc(Cl)cc1)Nc1ccccc1	6	-3	1	0	-1	1	·	·
COc1ccc(-c2cc(=O)c3cc(O)ccc3o2)cc1	24*	7	5.2*	3	1	5	17*	1
CCN(C[C@H]1N[C@@](C)(C(=O)OC)[C@H]2C(=O)N(C)C(=O)[C@@H]12)S(=O)(=O)c1ccc(C(F)(F)F)cc1	-1	-4	0	0	-1	-2	·	·
COc1ccc(Cn2cc(CN3[C@H](Cc4ccccc4)COc4cc(Br)ccc4S3(=O)=O)nn2)cc1	1	-2	·	-1	-1	-3	·	·
O=c1[nH]cnc2cc(-c3ccccc3)sc12	13*	4	0	2	-1	1	11*	0
Brc1ccc(-c2csc(N3CCOCC3)n2)cc1	19*	-1	7.5*	4.1*	0	3	11*	1
COc1ccc(N=Nc2[nH]c3ccc(C)cc3c2O)cc1	2	0	0	0	0	4	·	·
CCN1CCCCC(NC(=O)c2ccccc2)C1=O (stereo not given)	-2	0	·	1	-1	0	·	·
COC(=O)c1cc2c(n1S(=O)(=O)c1ccc(C)cc1)C(=O)C(=O)c1[nH]cc(C(=O)OCc3ccccc3)c1-2	·	·	-5	·	·	·	·	·
O=S1(=O)CC2c3ccccc3CN2CN1C1CCCC1 (stereo not given)	0	5	·	0	0	2	·	·
